Results reported in PubChem BioAssay (Tox21).
Inconclusive results are not listed. Entries that show only a call come without a potency. Values without a mark were called inactive. Calls of active or inactive are those of the source. Unless noted, the call rests on the fitted dose curve.

Tests used:
[1] = biological target: Nuclear receptor subfamily 1 group I member 3 (Homo sapiens) (UniProt Q14994); test: qHTS assay to identify small molecule agonists of the constitutive androstane receptor (CAR) signaling pathway (AID 1224839; active means well fitted curve in the direction sought with a large enough effect in the repeat runs; an effect the other way counts as inactive or inconclusive; further: nearly all actives have a fitted effect of over 15% in size; further: potency means the concentration at half of the fitted maximal effect; on activation: series mostly up to about 92 µM)
How it was run: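 A 15-concentration quantitative screen uses HepG2 cells co-transfected stably with human CAR and CYP2B6-2.2kb reporter. Treatment lasts 24 h with 0.75 uM PK11195 final present; ONE-Glo luminescence is the signal.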

[2] = qHTS assay to identify small molecule antagonists of the estrogen related receptor signaling pathway with the pleiotropic PPARgamma coactivator (PGC) from Tox21 10K library - cell viability counter screen (AID 1224840; active means well fitted cell-killing curve with a large enough effect in the repeat runs, not every such curve was filed as active; further: nearly all actives have a fitted effect of over 40% in size)
How it was run: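 Following seeding of 2,000 PGC/ERR cells/well and 6 hours' incubation, test compounds were delivered in DMSO. The plates then sat 17.5 hours at 37 C before a fluorogenic live-cell protease reagent (CellTiter-Fluor) was read after 30 min.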

[3] = qHTS assay to identify small molecule antagonists of the estrogen related receptor signaling pathway with the pleiotropic PPARgamma coactivator (PGC) from Tox21 10K library (AID 1224841; call rule not given here; further: actives are mostly falling curves and most rising ones were filed inactive; nearly all actives have a fitted effect of over 50% in size; further: potency means the concentration at half of the fitted maximal effect)
How it was run: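 qHTS antagonist format: PGC/ERR cells, 2k/well, compound in DMSO by pin transfer after 6 h attachment, 18 h treatment at 37 C, One-Glo luminescence read at 30 min.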

[4] = qHTS assay to identify small molecule agonists of the estrogen related receptor signaling pathway with the pleiotropic PPARgamma coactivator (PGC) from Tox21 10K library (AID 1224842; active means well fitted curve in the direction sought with a large enough effect in the repeat runs; an effect the other way counts as inactive or inconclusive; further: nearly all actives have a fitted effect of over 15% in size)
How it was run: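 Luminescence from One-Glo (30 min, room temperature) measured after PGC/ERR cells had 18 h at 37 C with pinned compound (23 nL in DMSO). Cells had been seeded at 2,000 per well and pre-incubated 6 h.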

[5] = biological target: Thyrotropin receptor (Homo sapiens) (UniProt P16473); test: qHTS assay to identify small molecule agonists of the thyroid stimulating hormone receptor (TSHR) signaling pathway (AID 1224843); further: nearly all actives have a fitted effect of over 45% in size
How it was run: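 HEK293 cells stably bearing the thyrotropin receptor were plated at 800 cells/well and challenged with compound (30 min, RT). Accumulated cAMP was quantified via cAMP-d2 competing for cryptate-tagged antibody.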

[6] = qHTS assay to identify small molecule agonists of H2AX (AID 1224845; active means well fitted activation curve with a large enough effect in the signal ratio in the repeat runs, not every such curve was filed as active; the % refers to the signal ratio)
How it was run: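 Phospho-H2AX Ser139 measured by HTRF (ex 320 nm; em 665 and 620 nm) after 24 hr antibody incubation. Compounds, 15 concentrations, 0.76% DMSO, were applied to CHO-K1 cells for 3hr at 37C before lysis.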

[7] = qHTS assay to identify small molecule agonists of the hypoxia (HIF-1) signaling pathway (AID 1224846; active means well fitted activation curve with a large enough effect in the signal ratio in the repeat runs, not every such curve was filed as active; the % refers to the signal ratio)
How it was run: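 A low-serum medium (0.5% dialyzed FBS) holding 2,000 HRE-bla ME-180 cells per well is preincubated for 5 hrs, dosed with compounds by pintool, and kept a further 17 hrs at 37C, 5% CO2 before CCF4-AM FRET detection of beta-lactamase.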

[8] = qHTS assay to identify small molecule agonists of H2AX - cell viability counter screen (AID 1224847); further: nearly all actives have a fitted effect of over 30% in size; further: potency means the concentration at half of the fitted maximal effect
How it was run: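 We seed wild-type CHO-K1 cells overnight, treat them for 3 hr at 37C with compounds in 15-concentration series, and quantify remaining viability by CellTiter-Glo luminescence.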

[9] = qHTS assay to identify small molecule agonists of the hypoxia (HIF-1) signaling pathway - cell viability counter screen (AID 1224844); further: nearly all actives have a fitted effect of over 50% in size
How it was run: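 Cells (HRE-bla ME-180, 2,000 per well) sat 5 hrs at 37C, got compound for 17 hrs, were read for CCF4-AM FRET, and were finally lysed with CellTiter-Glo for a 30 min room-temperature luminescence read.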

[10] = qHTS assay to identify small molecule antagonists of the estrogen related receptor (ERR) signaling pathway from Tox21 library (AID 1224848; active means well fitted curve in the direction sought with a large enough effect in the repeat runs; an effect the other way counts as inactive or inconclusive; further: nearly all actives have a fitted effect of over 50% in size)
How it was run: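 Reading was by luminescence 30 min after ONE-Glo addition. Before that, ERR cells at 2,000 per well had rested 6 h at 37 C/5% CO2 and then received pin-tooled compounds in DMSO for 18 h at 37 C.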

Sequence of Nuclear receptor subfamily 1 group I member 3 (Homo sapiens) (Q14994 whole entry, looked up): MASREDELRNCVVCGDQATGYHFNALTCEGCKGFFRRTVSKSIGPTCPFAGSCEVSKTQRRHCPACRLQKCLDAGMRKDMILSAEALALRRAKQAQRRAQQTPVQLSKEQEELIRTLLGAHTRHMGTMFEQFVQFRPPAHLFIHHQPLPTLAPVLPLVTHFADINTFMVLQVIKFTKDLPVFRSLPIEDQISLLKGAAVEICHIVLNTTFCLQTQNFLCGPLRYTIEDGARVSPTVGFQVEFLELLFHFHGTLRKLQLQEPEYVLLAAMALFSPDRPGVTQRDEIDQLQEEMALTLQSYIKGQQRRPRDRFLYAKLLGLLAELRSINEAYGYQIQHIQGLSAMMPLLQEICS
Sequence of Thyrotropin receptor (Homo sapiens) (P16473 whole entry, looked up): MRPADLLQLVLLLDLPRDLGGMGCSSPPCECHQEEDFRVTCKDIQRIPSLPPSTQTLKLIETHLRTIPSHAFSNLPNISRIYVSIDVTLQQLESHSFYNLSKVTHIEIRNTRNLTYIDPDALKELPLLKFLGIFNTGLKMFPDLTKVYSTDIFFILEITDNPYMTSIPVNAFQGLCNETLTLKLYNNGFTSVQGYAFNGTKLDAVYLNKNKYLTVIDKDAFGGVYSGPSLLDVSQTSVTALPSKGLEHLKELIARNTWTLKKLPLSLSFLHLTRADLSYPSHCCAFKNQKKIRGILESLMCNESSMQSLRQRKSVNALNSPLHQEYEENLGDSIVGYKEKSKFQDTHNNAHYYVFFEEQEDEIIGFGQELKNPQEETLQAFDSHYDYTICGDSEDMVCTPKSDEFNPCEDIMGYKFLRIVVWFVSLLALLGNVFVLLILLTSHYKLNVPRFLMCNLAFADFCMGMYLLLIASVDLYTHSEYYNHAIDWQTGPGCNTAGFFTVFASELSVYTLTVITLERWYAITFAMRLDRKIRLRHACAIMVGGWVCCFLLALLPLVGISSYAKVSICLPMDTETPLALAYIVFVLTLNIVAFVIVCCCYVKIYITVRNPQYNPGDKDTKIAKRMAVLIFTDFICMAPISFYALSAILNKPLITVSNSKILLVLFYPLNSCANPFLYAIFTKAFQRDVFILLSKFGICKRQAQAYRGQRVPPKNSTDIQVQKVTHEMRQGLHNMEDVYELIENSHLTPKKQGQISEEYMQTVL

Structure (SMILES)	Potency [1]	outcome [2]	Potency [3]	outcome [4]	outcome [5]	outcome [6]	outcome [7]	Potency [8]	outcome [9]	Potency [10]
CC(=O)c1ccc(OCC(=O)N2CCCCC2)cc1	18.8 µM (active)	inactive	inactive	inactive	inactive	inactive	inactive	inactive	–	–
Nc1ccc(C(=O)OCC(O)CO)cc1 (centres undefined)	inactive	inactive	inactive	inactive	inactive	inactive	inactive	inactive	inactive	–
C=C(C)C(=O)OC	inactive	inactive	inactive	inactive	inactive	inactive	inactive	inactive	inactive	–
CCNC(=O)/C=C/c1cccc(Br)c1	26.6 µM (active)	inactive	–	–	inactive	inactive	inactive	inactive	inactive	–
CCCCCC1CCCC(=O)O1 (centres undefined)	inactive	inactive	inactive	inactive	inactive	inactive	inactive	inactive	inactive	inactive
CC(C)COC(=O)CC(C(=O)OCC(C)C)S(=O)(=O)O (centres undefined)	inactive	inactive	–	–	–	inactive	inactive	–	inactive	–
CCN(Cc1cccc(S(=O)(=O)O)c1)c1ccccc1	inactive	inactive	–	–	inactive	inactive	inactive	inactive	inactive	–
CC(C)(c1ccc(Oc2ccc3c(c2)C(=O)OC3=O)cc1)c1ccc(Oc2ccc3c(c2)C(=O)OC3=O)cc1	inactive	inactive	inactive	inactive	inactive	inactive	–	inactive	inactive	inactive
Cc1ccc2c(c1)c1c3n2CCNC3CCC1 (centres undefined)	inactive	inactive	–	–	inactive	inactive	–	inactive	inactive	–
O=S(=O)(O)SSS(=O)(=O)O	inactive	inactive	–	–	inactive	inactive	–	inactive	inactive	–
CC(=O)c1ccc2c(c1)CCCC2	inactive	inactive	inactive	inactive	inactive	inactive	–	inactive	inactive	inactive
NS(=O)(=O)c1cc2c(cc1Cl)NC(C(Cl)Cl)NS2(=O)=O (centres undefined)	inactive	inactive	–	–	inactive	inactive	–	inactive	inactive	–
COc1ccc(N=Nc2cc(C)c(N=Nc3ccc(S(=O)(=O)O)cc3)cc2OC)cc1	inactive	–	–	–	–	inactive	–	101 µM (active)	–	–
CC(=O)OCC(=O)[C@@]1(O)[C@H](OC(C)=O)C[C@H]2[C@@H]3CCC4=CC(=O)C=C[C@]4(C)[C@@]3(F)[C@@H](O)C[C@@]21C	inactive	inactive	–	–	–	inactive	–	inactive	inactive	–
C=CCOc1c(Br)cc(C(C)(C)c2cc(Br)c(OCC=C)c(Br)c2)cc1Br	–	inactive	26.6 µM (active)	inactive	inactive	inactive	inactive	inactive	inactive	–
CN=C(NC#N)NCCSCc1csc(N=C(N)N)n1	–	inactive	inactive	inactive	inactive	inactive	inactive	inactive	inactive	–
CCCCCCCCCCCCC1CO1 (centres undefined)	inactive	inactive	–	–	–	inactive	inactive	inactive	inactive	–
O=CN1CCOCC1	–	inactive	inactive	inactive	inactive	inactive	inactive	inactive	inactive	inactive
Nc1cc(Cl)cc(S(=O)(=O)O)c1O	inactive	inactive	–	–	–	–	inactive	inactive	inactive	–
COc1cc2c(Nc3ccc(Br)cc3F)ncnc2cc1OCC1CCN(C)CC1	inactive	inactive	–	–	–	inactive	inactive	inactive	inactive	–
C[Si]1(C)N[Si](C)(C)N[Si](C)(C)N1	inactive	inactive	–	–	–	inactive	inactive	inactive	inactive	–
C=COCCOCCOC=C	inactive	inactive	–	–	–	inactive	inactive	inactive	inactive	–
CCC(=O)c1ccc(O)cc1	inactive	inactive	–	–	–	inactive	inactive	inactive	inactive	–
CC(=O)OC(C)c1ccccc1 (centres undefined)	inactive	inactive	–	–	–	inactive	–	inactive	inactive	–
Cc1ncc([N+](=O)[O-])n1CC(O)CCl (centres undefined)	–	inactive	inactive	inactive	inactive	inactive	inactive	inactive	inactive	inactive
CCOC(=O)CCCCCCCCC(=O)OCC	inactive	inactive	–	–	–	inactive	–	inactive	inactive	–
CN(C)CCCNCCC#N	inactive	inactive	–	–	–	inactive	inactive	inactive	inactive	–
O=C(O)c1ccccc1C(=O)Nc1ccc(S(=O)(=O)Nc2nccs2)cc1	inactive	inactive	–	–	–	inactive	–	inactive	inactive	–
